The target in test [1] is T1, Aspartate--tRNA(Asp/Asn) ligase (Mycobacterium tuberculosis (strain ATCC 25618 / H37Rv)) (UniProt P9WFW3). Further: in the data most compounds retested in dose-response had high values.
T1 sequence (whole entry): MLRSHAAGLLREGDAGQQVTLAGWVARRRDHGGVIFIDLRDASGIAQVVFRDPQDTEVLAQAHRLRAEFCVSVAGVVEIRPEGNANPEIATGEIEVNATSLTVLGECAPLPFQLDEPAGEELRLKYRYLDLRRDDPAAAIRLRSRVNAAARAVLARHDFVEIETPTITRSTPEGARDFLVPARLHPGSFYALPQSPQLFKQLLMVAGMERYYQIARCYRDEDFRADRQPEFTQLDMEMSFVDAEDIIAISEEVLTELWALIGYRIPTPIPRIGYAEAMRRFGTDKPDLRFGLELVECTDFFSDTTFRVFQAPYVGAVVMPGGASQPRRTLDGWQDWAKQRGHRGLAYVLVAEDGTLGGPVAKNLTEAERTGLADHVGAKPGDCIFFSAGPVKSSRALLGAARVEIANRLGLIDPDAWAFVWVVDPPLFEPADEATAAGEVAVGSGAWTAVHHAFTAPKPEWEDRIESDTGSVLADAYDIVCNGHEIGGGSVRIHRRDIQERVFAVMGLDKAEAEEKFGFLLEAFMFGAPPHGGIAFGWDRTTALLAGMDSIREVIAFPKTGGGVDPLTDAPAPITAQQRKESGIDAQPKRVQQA
Nature of the test: Assay for Asp RNA synthetase-1 from Mycobacterium tuberculosis. Also on record: scale not given: direction of the effect not stated beside the values. The following applies: 30 µM. The test is classed as functional.

In test [2] the target is Shiga toxin 2 (Escherichia coli O157:H7) (UniProt P09385+P09386). Nature of the test: E. coli 0.157:H7 Shiga Toxin SOP - stx2 screening assay. In kind it is functional. Also on record: scale not given: direction of the effect not stated beside the values. The following applies: 30 µM.

Regarding `O=C(Nc1ccccn1)C1=NN(c2ccccc2)C(=O)CN1`, the figures for the Percent Effect in test [1] and in test [2] were 0.657% and -27.9%, respectively.
On the same counts, the results for `O=C(CCc1ccc(Br)cc1F)NS(=O)(=O)c1ccc2c(c1)OCCO2` are 7.79% and 13.8%.
The like results for `Cn1ncc2c1CCCC2NCc1ccc(Cl)s1` (configuration not stated) were, in that order, -3.2% and 28.8%.
For the compound `FC(F)(F)c1cc(N2CCc3ncnc(NC4CC4)c3CC2)ncn1`, the Percent Effect in test [1] is 5.62%; in test [2], -15.2%.
The like results for `CCOc1cccc(C(=O)NCCC(=O)Nc2ccncc2)c1` were, in that order, -3.32% and -80.5%.
The like results for `COc1c(CNCc2ccc(CN(C)C)cc2)c(C(C)C)nn1C` were, in that order, 0.7% and 16.1%.
On the same counts, the results for `CC(C)c1n[nH]c(C2CN(C(=O)c3csnn3)CCO2)n1` (configuration not stated) are -5.03% and -13.5%.
For the compound `Cc1csc(CNC(=O)Nc2cc(C(F)(F)F)c[nH]c2=O)n1`, the Percent Effect in test [1] is -5.12%; in test [2] it was 8.58%.
For `Cc1cccc(-c2nc(CN3CCc4cnc(C)nc4C3)no2)c1`, the Percent Effect in test [1] is 4.76%; in test [2], 6.99%.
The like results for `Cc1nn2cccnc2c1C(=O)N1CCCC(n2ccnc2)C1` (configuration not stated) were, in that order, 6.28% and -29.8%.
For the compound `CCOC(=O)C1CCN(Cc2csc(C(C)(C)C)n2)CC1`, the Percent Effect is -9.34% in test [1] and -1.05% in test [2].
The like results for `O=C(C1CCCC1)N1CCN(Cc2nc(-c3ccco3)no2)CC1` were, in that order, -3% and -10.1%.
The like results for `O=S(=O)(NCC1(O)CCOc2ccccc21)c1cccs1` (configuration not stated) were, in that order, -0.546% and -8.71%.
For `Cc1cncc(C2CCCN(C(=O)c3c[nH]c(=O)[nH]c3=O)C2)n1` (configuration not stated), the Percent Effect in test [1] was found to be 3.87%; in test [2], 26.6%.
On the same counts, the results for `CNS(=O)(=O)c1ccc(C(=O)N2CCCC2c2ccccc2)o1` (configuration not stated) are -0.871% and 34%.
With `Cc1cc(CN2CCOC(CN(C)C)C2)no1` (configuration not stated), the Percent Effect in test [1] was 1.81%; in test [2], 26.2%.
With `CC(C)N(C)S(=O)(=O)N(C)Cc1ccc2c(c1)OCO2`, the figures for the Percent Effect in test [1] and in test [2] were -7.16% and -23.7%, respectively.
On the same counts, the results for `CC(NC(=O)NCCN1CCCCCC1=O)c1nncn1C` (configuration not stated) are -7.63% and -18.6%.
On the same counts, the results for `Cc1nc(CN2CCCN(CC(=O)Nc3cccnc3)CC2)no1` are 1.58% and 16.4%.
As to `CCN(CC(=O)NC(C)C)S(=O)(=O)N1CCCCCC1`, the results for the Percent Effect in test [1] and in test [2] were -4.33% and -4.09%, respectively.
Turning to `CCCOc1cc(C)ccc1NC(=O)NCCC(=O)N(C)C`, the values for the Percent Effect in test [1] and in test [2] were 2.21% and -4.42%, respectively.
The like results for `CCOc1c(Cl)cccc1NCc1cc(C)on1` were, in that order, -1.21% and -64.7%.
On the same counts, the results for `CC(=O)N1CCCC1c1nnc2n1CCCCC2` (configuration not stated) are -0.915% and 0.261%.
The like results for `O=C1N(c2ccc(F)cc2)Cc2nc(=O)n(Cc3cccc(Cl)c3)n21` were, in that order, 0.784% and -12.3%.
For `CCc1cnc2c(c1Nc1ccc(OC)cc1)c(=O)n(C)c(=O)n2C`, the values for the Percent Effect in test [1] and in test [2] were 0.831% and -12.8%, respectively.
For the compound `CC(C)S(=O)(=O)NCC1CCCN(C(=O)c2ccc3c(c2)CCC3)C1` (configuration not stated), the Percent Effect worked out at 6.5% in test [1] and 1.33% in test [2].
The like results for `CC(=O)N1CCC(c2nccnc2Oc2ccccc2)CC1` were, in that order, -0.819% and -5.88%.
For the compound `COc1ccc2c(c1)CN(Cc1nc3c(cnn3C)c(=O)[nH]1)CC2`, the results for the Percent Effect in test [1] and in test [2] were -4.4% and -3.66%, respectively.
On the same counts, the results for `CCCn1ncc2c(C(=O)Nc3n[nH]c(SC)n3)cc(C3CC3)nc21` are -6.49% and -0.011%.
As for `COc1c(C2CCCN2Cc2c(C)noc2C)c(C)nn1C` (configuration not stated), the figures for the Percent Effect in test [1] and in test [2] were 1.48% and 6.54%, respectively.
Take `c1cnnc(N2CCCC(NCc3nc(C4CC4)no3)C2)c1` (configuration not stated): the Percent Effect in test [1] was 6.87%; in test [2], -18.7%.
On the same counts, the results for `CC(=O)N1CCCC1C(=O)NCCOc1cc(C)cc(C)c1` (configuration not stated) are -2.19% and 9.04%.
On the same counts, the results for `O=C(c1ccno1)N1CCC2(CC1)C(=O)N(CC1CC1)c1ccccc12` are -0.569% and -1.25%.
On the same counts, the results for `CCOCC1CN(C(=O)c2ccncc2)Cc2nn(C)cc21` (configuration not stated) are 4.25% and -22.5%.
Take `Cc1nc(C)n(CC2CCCN2Cc2nc3ccccc3nc2C)n1` (configuration not stated): the Percent Effect in test [1] is -11.8%; in test [2], -7.98%.
Consider `CC(=O)N1C[C@H](NC(=O)c2cscn2)[C@@H]2OCCC[C@@H]21`, for which the Percent Effect in test [1] was -2.64%; in test [2] it was 6.1%.
The like results for `Cc1ccc(C(=O)N2CCN(CCCSCC#N)CC2)o1` were, in that order, 3.17% and -67.1%.
On the same counts, the results for `Cc1nc([C@@H]2C[C@@H]3CCN(C(=O)Cc4ccsc4)C[C@H]3O2)no1` are -2.49% and 2.89%.
On the same counts, the results for `O=C(c1cscn1)N1CCC2(CCN(Cc3nccs3)C2)CC1` are 1.85% and -5.87%.
As for `CC(C)N1CCC(Cc2cc(-c3ccccc3C(=O)O)ncn2)CC1`, the values for the Percent Effect in test [1] and in test [2] were -0.134% and 8.23%, respectively.
On the same counts, the results for `CCn1nc(C)c(CCNC(=O)C2CCCN(C(=O)N(C)C)C2)c1C` (configuration not stated) are -4.2% and 14.2%.
On the same counts, the results for `Cc1cn2nc(N3CCCC3CC(C)(C)C)sc2n1` (configuration not stated) are 1.06% and 22.9%.
On the same counts, the results for `O=C(c1cnco1)N1C[C@@H]2CC[C@H](Oc3cccc(F)c3)[C@@H]2C1` are -3.5% and -73.9%.
As to `CN(C)S(=O)(=O)N1CC[C@]2(C[C@H](Oc3ncccc3F)CO2)C1`, the Percent Effect turned out to be 2.03% in test [1] and 2.42% in test [2].
The like results for `CCc1nc(CC(=O)N2CCn3c(nnc3C(F)(F)F)C2)cs1` were, in that order, 1.3% and 17.9%.
The like results for `CN1CCOC(CNCCc2ccccn2)C1` (configuration not stated) were, in that order, -3.97% and -10.7%.
On the same counts, the results for `O=S(=O)(c1cccs1)N1CC[C@H](O)[C@@H]1Cc1ccncc1` are -0.474% and 2.87%.
Regarding `Cc1cnn(CCCNC(=O)N2CCCCC(N3CCCC3)C2)c1` (configuration not stated), the Percent Effect in test [1] is 1.48%; in test [2], 22.3%.
On the same counts, the results for `Cc1nc2cc(=O)[nH]n2c(C)c1CC(=O)Nc1ccc2ccccc2n1` are 1.28% and 36.5%.
In the case of `CCSc1cc(C(=O)NCc2ccccc2O)ccn1`, the Percent Effect in test [1] amounted to 2.33%; in test [2], 11.7%.
Take `Cc1ccc([C@@H]2CN(C(=O)c3ccc[nH]3)C[C@H]2NC(=O)C2CC2)cc1`: the values for the Percent Effect in test [1] and in test [2] were -1.93% and 3.8%, respectively.

The record behind these values is ChEMBL document CHEMBL3988442, “University of Dundee, Small-Polar-MMV Screening Library” (2021).
